Data reported in PubChem BioAssay AID1159580 (chemical genetic matrix, 2015).
Several values for one entry are separate records, joined by “and”; a condition that tells them apart may be missing. Identical values can stand only once. In all, about 5,500 compounds went through this assay and about 2,000 (36%) were called active. Roughly 18% stayed inconclusive and do not appear here. No stated cut-off is given here; in the data, active means normalized growth mostly below about 0.91 (no sharp cut-off); inconclusive means no clear call, values can overlap the other calls; inactive means mostly above about 0.92. The list shows a part of the results.

Assay: chemical genetic growth profiling, strain panel (AID 1159580);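 further: tested at 20 µM; growth read once vehicle control cultures reached saturation at 30 °C; 1 = growth at the plate median or of vehicle wells; lower values mean less growth of the strain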
Conditions: S. cerevisiae deletion strains, growth OD

Measured: normalized growth

COc1ccccc1OCC(O)CO (stereo not drawn)
inactive: locus YAL021C, strain ccr4, active compounds read low 1.02 | locus YAL026C, strain drs2, active compounds read low 1.02 | locus YAL030W, strain snc1, active compounds read low 1.02 | locus YBL061C, strain skt5, active compounds read low 1.02 | locus YBR009C, strain hhf1, active compounds read low 1.02 | locus YBR021W, strain FUR4, active compounds read low 1.02 | locus YBR023C, strain chs3, active compounds read low 1.02 | locus YBR171W, strain sec66, active compounds read low 1.04 | locus YBR229C, strain ROT2, active compounds read low 1 | locus YBR231C, strain swc5, active compounds read low 1.02 | locus YBR279W, strain paf1, active compounds read low 1.03 | locus YCL011C, strain gbp2, active compounds read low 1.02 | locus YCL016C, strain dcc1, active compounds read low 1.02 | locus YCL029C, strain bik1, active compounds read low 0.972 | locus YCL061C, strain MRC1, active compounds read low 1.03 | locus YCL069W, strain vba3, active compounds read low 1.01 | locus YCR088W, strain abp1, active compounds read low 1.02 | locus YDL005C, strain med2, active compounds read low 1.04 | locus YDL035C, strain GPR1, active compounds read low 1.02 | locus YDL040C, strain nat1, active compounds read low 1.02 | locus YDL074C, strain BRE1, active compounds read low 1 | locus YDL101C, strain DUN1, active compounds read low 1.01 | locus YDL134C, strain PPH21, active compounds read low 0.997 | locus YDL185W, strain tfp1, active compounds read low 1 | locus YDL192W, strain arf1, active compounds read low 1 | locus YDR001C, strain nth1, active compounds read low 1.02 | locus YDR069C, strain doa4, active compounds read low 1.02 | locus YDR101C, strain arx1, active compounds read low 0.972 | locus YDR137W, strain rgp1, active compounds read low 1.03 | locus YDR159W, strain sac3, active compounds read low 1.02 | locus YDR162C, strain NBP2, active compounds read low 1.01 | locus YDR195W, strain ref2 1.02 | locus YDR297W, strain sur2, active compounds read low 1.02 | locus YDR318W, strain mcm21, active compounds read low 1.02 | locus YDR334W, strain swr1, active compounds read low 1.03 | locus YDR335W, strain msn5, active compounds read low 1.03 | locus YDR388W, active compounds read low 0.99 | locus YDR392W, strain spt3, active compounds read low 0.987 | locus YDR502C, strain sam2, active compounds read low 1.02 | locus YEL003W, strain gim4, active compounds read low 1.01 | locus YEL037C, strain rad23, active compounds read low 1.02 | locus YEL061C, strain CIN8 (second series), active compounds read low 1.02 | locus YEL061C, strain CIN8, active compounds read low 1.03 | locus YER015W, strain faa2, active compounds read low 1.02 | locus YER016W, strain bim1, active compounds read low 1.04 | locus YER110C, active compounds read low 0.988 | locus YER111C, strain swi4, active compounds read low 1.02 | locus YER155C, strain BEM2 (second series), active compounds read low 1.02 | locus YER155C, strain BEM2, active compounds read low 1.01 | locus YER167W, strain BCK2, active compounds read low 1 | locus YFR010W, strain ubp6, active compounds read low 1.02 | locus YGL078C, strain dbp3, active compounds read low 1.02 | locus YGL086W, strain mad1, active compounds read low 1 | locus YGL167C, strain pmr1, active compounds read low 1.02 | locus YGL173C, strain kem1, active compounds read low 1.02 | locus YGL227W, strain vid30, active compounds read low 1.03 | locus YGL240W, strain doc1, active compounds read low 1.03 | locus YGL248W, strain PDE1, active compounds read low 1.01 | locus YGL253W, strain hxk2, active compounds read low 1.01 | locus YGR078C, strain PAC10, active compounds read low 1.01 | locus YGR135W, strain pre9, active compounds read low 1.04 | locus YGR252W, strain gcn5, active compounds read low 1.22 | locus YHR013C, strain ard1, active compounds read low 1.04 | locus YHR027C, strain rpn1, active compounds read low 1.01 | locus YHR030C, strain SLT2, active compounds read low 1 and 0.993 | locus YHR079C, strain IRE1 (second series), active compounds read low 0.988 | locus YHR079C, strain IRE1, active compounds read low 0.965 | locus YHR094C, strain hxt1, active compounds read low 0.978 | locus YHR129C, strain ARP1, active compounds read low 0.964 | locus YHR142W, strain chs7, active compounds read low 1.03 | locus YHR200W, strain rpn10, active compounds read low 1.01 | locus YIL066C, strain RNR3, active compounds read low 1 | locus YIL073C, strain SPO22, active compounds read low 1.05 | locus YIL125W, strain kgd1, active compounds read low 1.01 | locus YIR030C, strain dcg1, active compounds read low 0.99 | locus YJL092W, strain hpr5, active compounds read low 1.03 | locus YJL095W, strain BCK1 (second series), active compounds read low 1.02 | locus YJL095W, strain BCK1, active compounds read low 1.03 and 0.964 | locus YJL115W, strain asf1, active compounds read low 1.02 | locus YJL129C, strain trk1, active compounds read low 1.04 | locus YJL134W, strain LCB3, active compounds read low 1 | locus YJL154C, strain vps35, active compounds read low 1.01 | locus YJL164C, strain tpk1, active compounds read low 1.02 | locus YJL166W, strain qcr8, active compounds read low 1.03 | locus YJL168C, strain set2, active compounds read low 0.986 | locus YJL187C, strain SWE1 (second series), active compounds read low 1.01 | locus YJL187C, strain SWE1, active compounds read low 1.05 | locus YJR043C, strain POL32, active compounds read low 1.01 | locus YJR066W, strain TOR1, active compounds read low 0.924 | locus YKL009W, strain mrt4, active compounds read low 1.01 | locus YKL068W, active compounds read low 1.01 | locus YKL085W, strain MDH1 (second series), active compounds read low 0.999 | locus YKL085W, strain MDH1, active compounds read low 0.999 | locus YKL160W, strain elf1, active compounds read low 1.02 | locus YKR001C, strain vps1, active compounds read low 0.998 | locus YKR026C, strain gcn3, active compounds read low 1.02 | locus YKR091W, strain srl3, active compounds read low 1.02 | locus YLL001W, strain dnm1, active compounds read low 1.02 | locus YLL026W, active compounds read low 1.02 | locus YLL041C, strain sdh2, active compounds read low 1.01 | locus YLR027C, strain aat2, active compounds read low 1.01 | locus YLR039C, strain RIC1, active compounds read low 1.02 | locus YLR058C, strain SHM2, active compounds read low 1.01 | locus YLR102C, strain apc9, active compounds read low 0.982 | locus YLR113W, strain HOG1, active compounds read low 0.999 | locus YLR221C, strain rsa3, active compounds read low 1.01 | locus YLR258W, strain gsy2, active compounds read low 1.01 | locus YLR262C, strain YPT6 (second series), active compounds read low 1.02 | locus YLR262C, strain YPT6, active compounds read low 1.04 | locus YLR268W, strain sec22, active compounds read low 1.01 | locus YLR320W, strain mms22, active compounds read low 1.03 | locus YLR330W, strain CHS5, active compounds read low 1.02 | locus YLR342W, strain FKS1 (second series), active compounds read low 1.01 | locus YLR342W, strain FKS1, active compounds read low 1.02 | locus YLR357W, strain rsc2, active compounds read low 1.03 | locus YLR370C, strain arc18, active compounds read low 1.02 | locus YLR371W, strain rom2, active compounds read low 0.965 | locus YLR384C, strain iki3, active compounds read low 1.02 | locus YLR418C, strain cdc73, active compounds read low 1.06 | locus YML016C, strain PPZ1, active compounds read low 1 | locus YML032C, strain rad52, active compounds read low 1.01 | locus YML120C, strain ndi1, active compounds read low 1.02 | locus YML124C, strain tub3, active compounds read low 0.996 | locus YMR058W, strain fet3, active compounds read low 1.02 | locus YMR078C, strain ctf18, active compounds read low 0.99 | locus YMR125W, strain sto1, active compounds read low 1.06 | locus YMR129W, active compounds read low 1.02 | locus YMR205C, strain PFK2, active compounds read low 1.02 | locus YMR223W, strain ubp8, active compounds read low 1.03 | locus YMR231W, strain pep5, active compounds read low 1.02 | locus YMR307W, strain GAS1, active compounds read low 1.05 | locus YNL067W, strain RPL9B, active compounds read low 1.02 | locus YNL071W, strain lat1, active compounds read low 1.02 | locus YNL153C, strain GIM3, active compounds read low 1.01 | locus YNL183C, strain NPR1, active compounds read low 0.956 | locus YNL209W, strain ssb2, active compounds read low 1.02 | locus YNL233W, strain BNI4, active compounds read low 1.01 | locus YNL248C, strain rpa49, active compounds read low 1.04 | locus YNL250W, strain rad50, active compounds read low 1.02 | locus YNL271C, strain bni1, active compounds read low 1.01 | locus YNL298W, strain CLA4, active compounds read low 1.01 | locus YNL307C, strain MCK1, active compounds read low 0.99 | locus YNL322C, strain KRE1 (second series), active compounds read low 1.04 | locus YNL322C, strain KRE1, active compounds read low 1.01 | locus YNR049C, strain mso1, active compounds read low 1.02 | locus YNR052C, strain pop2, active compounds read low 0.998 | locus YOL012C, strain htz1 0.827 | locus YOL147C, strain pex11, active compounds read low 0.995 | locus YOR001W, strain rrp6, active compounds read low 0.995 | locus YOR061W, strain CKA2, active compounds read low 1.01 | locus YOR069W, strain VPS5, active compounds read low 1.01 | locus YOR070C, strain gyp1, active compounds read low 1.02 | locus YOR080W, strain dia2, active compounds read low 1.04 | locus YOR083W, strain WHI5, active compounds read low 1.02 | locus YOR106W, strain vam3, active compounds read low 1.02 | locus YOR136W, strain idh2, active compounds read low 0.994 | locus YOR144C, strain elg1, active compounds read low 0.993 | locus YOR184W, strain ser1, active compounds read low 1 | locus YOR231W, strain MKK1, active compounds read low 0.991 | locus YOR265W, strain rbl2, active compounds read low 1.02 | locus YOR270C, strain vph1, active compounds read low 1.05 | locus YOR290C, strain snf2, active compounds read low 0.99 | locus YOR316C, strain cot1, active compounds read low 0.986 | locus YPL051W, strain arl3, active compounds read low 1.01 | locus YPL078C, strain atp4, active compounds read low 1.02 | locus YPL106C, strain sse1, active compounds read low 1.01 | locus YPL240C, strain hsp82, active compounds read low 1.02 | locus YPL256C, strain CLN2, active compounds read low 0.977 | locus YPR119W, strain clb2, active compounds read low 0.992 | locus YPR141C, strain kar3, active compounds read low 0.996 | locus YPR163C, strain tif3, active compounds read low 1.01 | locus YPR167C, strain met16, active compounds read low 0.999 | strain wtn01, active compounds read low 1.05
